LYPLA1 counter – counter-screen for PME1 inhibitors: inhibitors of human LYPLA1. O75608. recombinant LYPLA1, FP-Rh probe fluorescence polarization. inhibition, % at 5.9 µM. actives 0.16% (n = 320,000). AID 2174;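 active = inhibition above the mean of all tested compounds plus 3 SD, set per campaign, cut at about 14% in these data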;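 note: inhibitors block serine hydrolase probe labeling of LYPLA1 so polarization falls; 0% = enzyme with DMSO and 100% = wells lacking LYPLA1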
PME-1 inh – PME-1 (human) inhibition. actives 0.53% (n = 320,000). recombinant PME-1, FP-Rh probe fluorescence polarization. inhibition, % at 5.9 µM. Q9Y570;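 active = inhibition above the campaign mean of all compounds plus 3 SD, cut at about 26% in these data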;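 note: competitive labeling of PME-1 active site by serine hydrolase directed probe; 0% = PME-1 with DMSO and 100% = wells lacking PME-1 enzyme; inhibitors block probe labeling so polarization falls and inhibition rises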
Fam108B counter – Fam108B inhibition, counter-screen for RBBP9 inhibitors; recombinant Fam108B, FP-Rh probe fluorescence polarization; inhibition, % at 9.51 µM; actives 0.33% (n = 300,000); AID 1947;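 active = inhibition above the screen mean inhibition plus 3 SD, computed separately per campaign, cut at about 18% in these data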;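 note: inhibitors lower polarization as less probe binds the enzyme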
GSTO1 counter – counter-screen for RBBP9 inhibitors: inhibitors of human GSTO1; actives 1.1% (n = 300,000); recombinant GSTO1, activity-based probe fluorescence polarization; AID 1974; inhibition, % at 5.96 µM;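 active = inhibition above the campaign mean inhibition plus 3 SD, cut at about 35% in these data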;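 note: 0% = GSTO1-1 with DMSO and 100% = wells lacking GSTO1-1 enzyme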
LYPLA2 inh – counter-screen for PME1 inhibitors: inhibitors of human LYPLA2. inhibition, % at 5.9 µM. AID 2177. recombinant LYPLA2, FP-Rh probe fluorescence polarization. actives 0.38% (n = 320,000). O95372;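 active = inhibition above the screen-wide mean plus 3 SD, limit set per campaign, cut at about 26% in these data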;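 note: 0% = LYPLA2 with DMSO and 100% = wells lacking LYPLA2 enzyme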
PREPL inhibitor – inhibitors of human prolyl oligopeptidase-like enzyme PREPL | actives 0.68% (n = 320,000) | Q4J6C6 | inhibition, % at 5.96 µM | recombinant PREPL, fluorescence polarization activity-based probe; in the data active = inhibition above about 43%;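 note: 0% = enzyme with DMSO and 100% = wells lacking enzyme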
Target sequence (Q4J6C6 whole entry, looked up): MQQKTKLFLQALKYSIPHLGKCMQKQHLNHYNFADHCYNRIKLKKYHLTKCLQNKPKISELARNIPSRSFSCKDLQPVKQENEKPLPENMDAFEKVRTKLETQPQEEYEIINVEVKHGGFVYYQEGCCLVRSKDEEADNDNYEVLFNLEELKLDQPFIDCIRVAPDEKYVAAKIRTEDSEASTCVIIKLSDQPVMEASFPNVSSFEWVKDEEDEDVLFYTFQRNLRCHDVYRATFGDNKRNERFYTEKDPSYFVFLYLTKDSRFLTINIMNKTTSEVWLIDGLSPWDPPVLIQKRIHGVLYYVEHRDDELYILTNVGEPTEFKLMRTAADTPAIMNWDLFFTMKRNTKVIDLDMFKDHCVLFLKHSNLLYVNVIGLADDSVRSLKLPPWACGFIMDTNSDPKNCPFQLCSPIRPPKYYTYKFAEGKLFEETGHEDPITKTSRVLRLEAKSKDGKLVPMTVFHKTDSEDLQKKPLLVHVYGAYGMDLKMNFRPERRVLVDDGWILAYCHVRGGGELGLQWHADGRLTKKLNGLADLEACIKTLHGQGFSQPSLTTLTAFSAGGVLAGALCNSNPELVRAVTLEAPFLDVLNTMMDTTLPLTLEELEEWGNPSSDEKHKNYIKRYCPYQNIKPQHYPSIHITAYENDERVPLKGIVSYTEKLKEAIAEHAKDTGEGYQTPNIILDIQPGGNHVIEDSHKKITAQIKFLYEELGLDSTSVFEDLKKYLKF
Active calls of the source: *; · = not tested or not shown. Shown are actives, neighbours in structure and some others; about 1.9% of the full set was active somewhere.

SMILES | LYPLA1 counter | PME-1 inh | Fam108B counter | GSTO1 counter | LYPLA2 inh | PREPL inhibitor
Cc1csc(NC(=O)C2CCCN(S(=O)(=O)c3ccc(Br)s3)C2)n1 (stereo not given) | -2 | 6 | -3 | 46* | -4 | 8
CCCN(CC1CC1)C(=O)COC(=O)c1[nH]c(C)c(C(=O)OCC)c1C | 2 | 5 | -1 | -4 | 6 | 3
COc1cc2c(cc1OC)[C@@H](Cc1ccc(OCCC#N)cc1)N(C)CC2 | 2 | 6 | 1 | 3 | 5 | 6
CCn1c2ccccc2c2cc(NC(=O)c3ccc(=O)oc3)ccc21 | -2 | 22 | -1 | 8 | -4 | 71*
O=C(Nc1ccc(S(=O)(=O)NCc2ccccc2)cc1)c1ccc(Br)o1 | -5 | -6 | -6 | -11 | -6 | -14
COc1ccc(/C=C2\Sc3ccc(C(=O)N4CCN(Cc5ccccc5)CC4)cc3N(C)C2=O)cc1OC | -2 | 42* | -2 | -80 | 6 | 31
Cc1ccc(Nc2cc(C)c3c(O)cccc3n2)cc1C | -7 | 31* | 4 | -3 | 8 | 24
COC(=O)CCCC1=CC2=CC(=O)C(C)(OC(=O)c3cnc4ccccc4n3)C(=O)C2=CO1 (stereo not given) | 20* | 25 | 13 | 38* | 24 | 14
Cc1ccc(C(C)C)c(OCC(=O)NNCC(=O)Nc2cccc(F)c2)c1 | · | · | · | · | · | 6
O=C(COC(=O)c1ccccc1Br)Nc1cc(S(=O)(=O)N2CCOCC2)ccc1N1CCCC1 | 4 | 54* | 4 | 4 | 6 | 18
CN(C(=O)c1ccc(NC(=O)Cc2ccc(NC(=O)C3CCN(C(=O)C4CC4)CC3)cc2)cc1)C1CC1 | 4 | 1 | · | · | 5 | 1
O=C1NC(=O)[C@@H]2C3c4ccccc4C=CN3[C@H](C(=O)c3cccs3)[C@H]12 (stereo not given in full) | 8 | 9 | 16 | 35* | 13 | 14
CCOC(=O)c1ccc(Nc2nc(N)c3cc(OC)c(OC)cc3n2)cc1 | -3 | 27* | 12 | -1 | -6 | 17
COc1ccc(-c2cc(=O)n(CCC#N)[nH]2)cc1 | 2 | 0 | 2 | 36* | 0 | 2
COc1ccc(-c2cc(C(=O)N3CCCC3)no2)cc1OC | 3 | -3 | 0 | 4 | 0 | -2
CCOC(=O)C(C)On1c(-c2ccccc2)nc2ccc([N+](=O)[O-])cc21 (stereo not given) | 0 | 27* | 3 | -8 | 8 | 10
C=CC[C@@H](CC(=O)NCCO)C(=O)N[C@@H](C)COC(=O)[C@@H](CC=C)Cc1ccc(F)cc1 | · | · | · | · | · | 12
Oc1ccc(/C=N/Nc2ccc(C(F)(F)F)cn2)cc1 | -3 | 10 | 3 | 5 | -5 | 9
CSc1ccccc1NC(=O)C1CCN(S(C)(=O)=O)CC1 | 0 | 1 | -2 | 35* | 3 | -3
Cc1nc([N+](=O)[O-])cn1CC(=O)c1ccccc1 | -3 | -3 | -3 | -4 | 0 | 14
Nc1n[nH]c(C2CC2)c1N=Nc1ccc(Cl)c(Cl)c1 | -1 | 31* | 5 | -14 | -10 | 29
C#CCOCCOCCOCCNc1nc(N2CCOCC2)nc(N2CCN(C(=O)CCCCCCCCCCNC(=O)[C@@H]([C@H](C)CC)n3cc(CCCCCN)nn3)CC2)n1 | -2 | 0 | 2 | 2 | 9 | 15
O=C(Nc1nc(-c2ccco2)c(-c2ccco2)s1)c1c(F)cccc1Cl | -17 | -2 | · | · | -21 | 16
CCCn1c(SCC(=O)Nc2cccc(S(=O)(=O)N(C)C)c2)nc2ccccc2c1=O | -2 | 13 | -2 | -2 | 0 | -3
COCc1cc(C)nc2sc(C(=O)Nc3ccccc3Br)c(N)c12 | 0 | 10 | 4 | -1 | 2 | 12
SMILES | LYPLA1 counter | PME-1 inh | Fam108B counter | GSTO1 counter | LYPLA2 inh | PREPL inhibitor
Brc1cc2c(cc1-c1nc3ccccc3s1)OCO2 | -5 | 0 | -1 | -7 | 19 | 7
COC(=O)N1C(=O)[C@](c2ccccc2)(C2CCCCC2)N1C(=O)OC | 1 | 71* | -2 | 1 | 7 | 1
CCSc1nnc(NC(=O)CSc2nc(CC)nc3c2c(=O)n(C)c(=O)n3C)s1 | 2 | 2 | 6 | 36* | 3 | -5
CC(NC(=O)CN1C(=O)NC(c2ccccc2)(c2ccccc2)C1=O)c1cccs1 (stereo not given) | -2 | 1 | · | · | 2 | -12
CC(C)(C)OC(=O)NCCCCC1=CC2=CC(=O)C(C)(OC(=O)c3cnc4ccccc4n3)C(=O)C2=CO1 (stereo not given) | 17* | 18 | 12 | 19 | 20 | 11
Cc1ccc(NC2=C/C(=N/S(=O)(=O)c3cccs3)c3ccccc3C2=O)cc1 | -1 | 4 | 8 | 65* | -3 | 5
CCn1c(/C=C/c2c[nH]c3ccccc23)nc2ccccc2c1=O | -3 | 44* | 3 | 7 | -4 | 17
